The record followed here is PubChem BioAssay (NCI).

About 79,000 compounds went through this panel and 15% of them were active in at least one assay; those are over-represented in the sample as a whole. The source made the active and inactive calls. Cut-off read from the data, not from the text of the source: active = growth inhibition above about 70%; inactive = the rest.

The experiment is described as follows: NCI Yeast Anticancer Drug Screen. Data for the sgs1 mgt1 strain (AID 161).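 Note: 0% = growth of cultures given vehicle only.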 The conditions noted are these: S. cerevisiae sgs1 mgt1 strain, at 50.0 µM, stronger effect = higher value. The method in brief: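 Test agents were incubated with a DNA-repair-mutant yeast strain. Growth was then read and compared against vehicle-treated controls.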
`O=C(N/N=C/c1ccccc1O)c1ccccc1-n1cccc1`: the growth inhibition was 80% (active).
In the case of `O=C1CN(CCN2CCOCC2)CC(=O)N2Cc3ccccc3CN12`, the growth inhibition was 66.5% (inactive).
Turning to `CCC[CH2][Sn]([CH2]CCC)([NH]c1ncnc2[nH]cnc12)[NH]c1ncnc2[nH]cnc12`, the growth inhibition was 85.5% (active).
Next, `Oc1ccc(Br)cc1C=Nc1c(NC2CCCCC2)oc2ccc(Br)cc12`: 41.8% (inactive).
With `Cc1cc2c(C(C)C)c(O)c(O)c3coc(/c1=c1/c(C)cc4c(C(C)C)c(=O)c(=O)c5coc1c45)c32`, the growth inhibition is 99% (active).
As for `O=C1c2ccccc2C(=O)N1/N=C\c1ccccc1[N+](=O)[O-]`, the growth inhibition is -3.8% (inactive).
In the case of `O[C@H](CNCCS)[C@@H](O)CNCCS`, the growth inhibition is 80.1% (active).
Consider `C[C@]12CC[C@H](O)CC1=CC[C@@H]1C2CC[C@]2(C)C(=O)N(N)C(=O)CC12` (some centres not stated), for which the growth inhibition is 87.8% (active).
On to `O=C(C(/C=N/C(=S)NCc1ccccc1)=C(/O)c1ccccc1)c1ccccc1`, for which the growth inhibition is 98.2% (active).
Turning to `C=CC1(c2ccc(-c3ccccc3)cc2)OCCO1`, the growth inhibition was 74.4% (active).
Regarding `C=C1CC(COc2ccc3c(C)cc(=O)oc3c2)(c2ccccc2)OC1=O` (configuration not stated), the growth inhibition is 59.6% (inactive).
As to `CN(C)CCCNc1c2ccccc2nc2ccc([N+](=O)[O-])cc12`, the growth inhibition is 20.7% (inactive).
The same measure for `CN1CCC(OC(=O)c2ccc3ncccc3c2)CC1`: 17.6% (inactive).
Consider `COc1ccc(/C=C2/C(=O)N(C(=O)c3ccccc3O)N=C2C)cc1OC`, for which the growth inhibition is 47.4% (inactive).
For the compound `CC1([N+](=O)[O-])C(=O)C2(N3CCOCC3)CCCC2C1c1ccccc1` (configuration not stated), the growth inhibition was 4.95% (inactive).
The same measure for `COc1ccc(C2=C(Cl)C(=O)N(c3ccc(C)cc3)C(=O)C2(Cl)Cl)cc1`: 94.2% (active); for `COc1ccnc(-c2cc(OC)cc(/C(N)=N/O)n2)c1`: 96% (active); for `Nc1ccccc1CCc1ccccc1`: 41.8% (inactive).
As for `COC(=O)c1ccc(OCCC(=O)CCl)cc1`, the growth inhibition is 99.7% (active).
Next, `CCCCCCCCCCCCS(=O)(=O)CC(Br)C(=O)c1ccco1` (configuration not stated): 95.3% (active).
In the case of `FC(F)(F)C(F)(F)C1(F)C(F)(F)C(F)(F)C(F)(F)C(F)(F)C1(F)F`, the growth inhibition is 99.6% (active).
For `O=C(O)C(O)C(O)C(O)C(O)CO.[Ag]` (configuration not stated), the growth inhibition was 99.5% (active).
